Assay outcomes: PubChem, National Center for Advancing Translational Sciences (NCATS)
NPC1 prom act – qHTS Assay for NPC1 Promoter Activators; Huh7 NPC1 promoter luciferase reporter, 24 h; actives 2.4% (n = 320,000); Potency, µM (titrated, usually from 9.22 µM), for inactives: at the top dose activation, most hits filed as activators; also: % of control where 0% means no effect; nearly all actives have a fitted effect of over 60% in size
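NPC1 promoter–luciferase Huh7 cells; 24 h compound; luminescence.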
FLuc modulator – qHTS profiling assay for firefly luciferase inhibitor/activator using purifed enzyme and Km concentrations of substrates (counterscreen for miR-21 project); Luciferin 4-monooxygenase (Photinus pyralis), P08659; purified FLuc, Km substrates, luminescence inhibition; Potency, µM (highest dose often 57.5 µM), for inactives: at the highest dose activity change, negative = inhibition, hits mostly inhibitors; actives 6.9% (n = 360,000); AID 588342, 2011;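 also: plate controls were vehicle for no effect and reference inhibitor for full effect; nearly all actives have a fitted effect of over 55% in size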
Target sequence (P08659 whole entry, looked up): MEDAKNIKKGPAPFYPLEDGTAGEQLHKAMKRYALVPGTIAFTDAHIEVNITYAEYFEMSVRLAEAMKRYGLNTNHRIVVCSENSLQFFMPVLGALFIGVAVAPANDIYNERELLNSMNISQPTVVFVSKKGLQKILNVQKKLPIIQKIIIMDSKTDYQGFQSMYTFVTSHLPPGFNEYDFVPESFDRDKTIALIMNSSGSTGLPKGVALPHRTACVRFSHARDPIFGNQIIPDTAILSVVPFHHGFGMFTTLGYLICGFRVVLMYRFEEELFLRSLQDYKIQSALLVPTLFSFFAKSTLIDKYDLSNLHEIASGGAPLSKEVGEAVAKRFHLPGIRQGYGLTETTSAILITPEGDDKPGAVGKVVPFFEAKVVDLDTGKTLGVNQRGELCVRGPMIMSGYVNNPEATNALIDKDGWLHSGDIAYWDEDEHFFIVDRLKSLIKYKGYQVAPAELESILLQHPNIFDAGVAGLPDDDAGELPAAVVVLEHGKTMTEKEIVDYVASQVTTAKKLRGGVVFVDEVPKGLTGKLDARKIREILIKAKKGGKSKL
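Purified P. pyralis luciferase, 10 nM final, with Km-level 10 uM D-luciferin and 10 uM ATP in 50 mM Tris acetate pH 7.5, 10 mM Mg acetate, 0.01% Tween-20, 0.05% BSA; 6-point qHTS titration about 60 µM downward; luminescence read.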
Rab9 prom act – qHTS Assay for Rab9 Promoter Activators | Potency, µM (highest dose often 9.22 µM), for inactives: at the highest dose activation, negative = inhibition, most hits filed as activators | actives 2.8% (n = 320,000) | Huh7 Rab9 promoter-luciferase reporter, luminescence, 24 h; also: % of control where 0% means no effect; nearly all actives have a fitted effect of over 60% in size
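Steps: seed 1500 Huh7 Rab9-luc cells per well, rest 2 h at 37 °C; add compound in DMSO; incubate 24 h; add luciferase reagent, 10 min ambient; read luminescence.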
ELG1 genotoxic – qHTS screen for small molecules that induce genotoxicity in human embryonic kidney (HEK293T) cells expressing luciferase-tagged ELG1 | actives 1.3% (n = 330,000) | HEK293T ELG1-luciferase reporter, luminescence, 16 h | Potency, µM (highest dose often 46 µM), for inactives: at the highest dose activity change, positive = activation, actives largely listed as activators; also: % of control where 0% means no effect; nearly all actives have a fitted effect of over 60% in size
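HEK293T cells expressing luciferase-tagged ELG1 were exposed to compound or DMSO vehicle for 16 hr at 37 °C and 5% CO2. Luciferase activity was then measured with ONE-Glo after 30 min at room temperature.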
SMN2 splice enh – qHTS Assay for Enhancers of SMN2 Splice Variant Expression; Potency, µM (highest dose often 46.1 µM), without a hit: at the top dose activity change, positive = activation, usual class: activators; actives 2.8% (n = 210,000); HEK293 SMN2-luciferase splicing reporter, luminescence, 30-36 h; also: % of control where 0% means no effect; nearly all actives have a fitted effect of over 55% in size
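HEK293 cells carry an SMN2 minigene-luciferase reporter in which exon 7 inclusion puts luciferase in frame. Cells were seeded at 2000 cells/well, attached for 10-12 hours, then exposed to compounds for 30-36 hours at 37C before ONE-Glo luminescence.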
An asterisk follows results filed as active; ? = inconclusive; . = not tested or not shown; [ ] = dose if it differs, or a comment. The list is not random: actives were taken first. Their share in the collection is about 7.4%. Calls follow the shape of the dose curve; as a rule, active = well fitted curve in the direction sought with a large enough effect; inconclusive = small, poorly fitted or top-dose-only effect, or another doubt; inactive = no such curve, though single readings can be large; an effect the other way counts as inactive or inconclusive. Potency is read from the fitted curve at half-maximal effect.

SMILES	NPC1 prom act	FLuc modulator	Rab9 prom act	ELG1 genotoxic	SMN2 splice enh
COc1ccc(NC(=O)c2cccc(NC(=O)c3ccccc3)c2)c(OC)c1	-9%	19µM*	2%	-3%	.
CCC1SC(=NC(=O)c2ccc(Cl)c(Cl)c2)NC1=O (stereo not given)	23%	24µM*	23%	?	?
COc1ccc(OC)c(CCNC(=O)c2cc3cccc4c3n2CC(C)S4)c1 (stereo not given)	.	2%	.	.	.
CCOC(=O)CCSc1nc(C)c2cc(C)ccc2n1	16%	9.5µM*	22%	18µM*	-6%
CCC(C)c1ccc(NC(=O)CSc2nncn2N)cc1 (stereo not given)	16%	?	6%	?	-11%
CC(=O)Nc1ccc(NC(=S)NC(=O)c2oc3ccccc3c2C)cc1	1%	0%	6%	10%	-24%
CCCC(=O)Nc1ccc(NC(=O)c2ccccc2F)cn1	?	?	?	8%	.
Cc1nc2sc(-c3ccccc3)cc2c(=O)[nH]1	0.63µM*	1.3µM*	0.5µM*	0.58µM*	13µM*
COc1ccc(-c2noc(-c3ccoc3C)n2)cc1OC	-3%	1%	1%	3%	.
CC(=O)c1cccc(NC(=O)c2cc(-c3cccs3)on2)c1	-2%	0.85µM*	1%	?	.
COc1ccc(NC(=O)C(=O)NCc2ccco2)c(OC)c1	.	-2%	.	.	0%
CCN(CC)C(=O)Cn1c(=O)cc(C)c2c(C)nn(-c3cccc(Cl)c3C)c21	.	-11%	.	.	.
O=C(N/N=C/c1c[nH]c2ccccc12)c1cccs1	?	9.5µM*	?	23µM*	.
CC(C)OC(=O)Cc1nc2sc(-c3ccccc3)cc2c(=O)[nH]1	?	17µM*	4.5µM*	?	.
CCCCCOc1ccc(NC(=O)Cc2csc(C)n2)cc1	.	-1%	.	.	0%
COc1ccc(N2CCN(S(=O)(=O)c3ccc4c(c3)CC(C)N4C(C)=O)CC2)cc1 (stereo not given)	.	-4%	.	.	.
CCCCc1ccc(NC(=S)Nc2cccnc2)cc1	0%	1%	0%	0%	-15%
COc1ccc2c(c1)c1c(c(=O)n(-c3ccccc3C)c(=O)n1CC(N)=O)n2C	.	4%	.	.	.
COc1ccc(C(=O)O/N=C(\N)c2ccc(Br)cc2)cc1	?	3µM*	?	16%	.
CSCc1ccc(C(=O)Nc2ccc(C(N)=O)cc2)cc1	2µM*	5.4µM*	2.8µM*	15µM*	11µM*
Cc1nnc(NC(=O)C2COc3ccccc3O2)s1 (stereo not given)	?	24µM*	?	?	28%
CCNc1ncc2nc(CCc3ccccc3)c(=O)n(C)c2n1	.	.	.	.	13µM*
COC(=O)NC(C(=O)OC)(C(=O)OC)c1ccccc1	.	.	.	.	9%
O=C1OC2(CCCCC2)CC2=C1C1O[C@](CCCCN3C(=O)c4ccccc4C3=O)(Cc3ccccc31)O2	-4%[1.84 µM]	2%[11.5 µM]	-9%[1.84 µM]	.	.
O=C(Nc1ccc(S(=O)(=O)Nc2cnc3ccccc3n2)cc1)c1ccc(Br)o1	0%	17µM*	-5%	-6%	-26%
SMILES	NPC1 prom act	FLuc modulator	Rab9 prom act	ELG1 genotoxic	SMN2 splice enh
Cc1ccc(S(=O)(=O)N(C)C)cc1NC(=O)COc1ccc(-c2nnco2)cc1	-6%	17µM*	-2%	-2%	.
c1ccc2oc(SCc3cn4ccccc4n3)nc2c1	1.4µM*	9.5µM*	1.1µM*	4.6µM*	14µM*
COc1cc(C)c2c(=O)cc(-c3ccccc3)oc2c1	.	.	.	.	11µM*
COc1ccc(-c2cn3c(n2)sc2cc(C(=O)NCCC4=CCCCC4)ccc23)cc1	.	-3%	.	.	.
COc1cc(C)ccc1OCCCCOc1ccccc1C(C)=O	1%	?	-5%	6%	-45%
COc1ccc(-c2nn3c(=O)cc(CN4CCN(C(=O)Nc5ccc(C)c(Cl)c5)CC4)nc3s2)cc1	.	-3%	.	.	.
CCOc1ccccc1NC(=O)CCc1c(C)nn(-c2ccc(N3CCCCC3)nn2)c1C	3%	11µM*	21%	-6%	.
Cc1cc(/C=C2/NC(=O)NC2=O)c(C)n1-c1ccc(C#N)cc1	-3%	0%	1%	2%	-17%
CCOC(=O)CCCSc1nc(-c2ccc3c(c2)OCO3)cc(C(F)(F)F)c1C#N	0%	2%	-3%	-1%	2%
CCOC(=O)N1CCN(C(=S)NC(=O)/C=C/c2ccc(C)cc2)CC1	-5%	13µM*	-1%	0%	.
CCn1ccc2cc(S(=O)(=O)N3CCCN(C(=O)NCC(C)C)CC3)ccc21	.	2%	.	.	.
O=C(O)Cc1sc(-c2ccccc2Cl)nc1-c1ccccc1	-6%	24µM*	4%	-11%	-21%
Cc1ccc(-n2ncc3c(=O)n(CC(N)=O)cnc32)cc1C	8%	-19%	11%	6%	.
Cc1oc(-c2ccccc2)cc1C(=O)Nc1cccc(/C=C\C(=O)O)c1	-4%	15µM*	1%	-1%	.
Cc1cc(Br)cc2c(C(=O)NCC3CCCO3)cc(-c3ccccc3)nc12 (stereo not given)	12%	1.3µM*	17%	?	.
NC(=O)Nc1ccc2c(c1)OCCO2	19%	21µM*	30%	?	17%
CCCNC(=O)c1oc2ccc3c(c2c1C)C(O)CC(C)(C)O3 (stereo not given)	7%	-8%	20%	9%	.
O=C(Nc1ccccc1)OCCCc1ccccc1	?	19µM*	?	-27%	?
O=C(CNC(=O)c1cccs1)Nc1ccc2c(c1)OCCO2	1.3µM*	6µM*	1.1µM*	1.6µM*	.
Cc1nn(Cc2cccc(F)c2)c(C)c1NC(=O)c1ccc(COc2ccccc2Cl)cc1	-3%	4%	3%	-24%	-67%
Cc1ccc(NC(=S)N/N=C/c2c(C)[nH]c3ccccc23)cc1	0%	19µM*	-1%	1%	-27%
O=C(COc1ccc(Br)cc1Br)NC1CCCC1	0%	17µM*	0%	21%	-57%
NC(=O)C1CCN(c2nc(-c3ccc4c(c3)OCO4)cs2)CC1	.	19µM*	.	.	.
NS(=O)(=O)c1cccc(NC(=O)c2cccc(Oc3ccccc3)c2)c1	6%	11µM*	6%	4%	.
O=c1cc(CO)oc2ccccc12	.	.	.	2%	.
O=C1c2ccccc2C(=O)c2c(Nc3cc4c5c(ccc6c7ccc8c9c(cc(Nc%10cccc%11c%10C(=O)c%10ccccc%10C%11=O)c(c3c56)c97)-c3ccccc3C8=O)C(=O)c3ccccc3-4)cccc21	.	.	.	.	13%[9.22 µM]
COc1ccccc1NC(=O)C1=C(C)Nc2nc(SCc3ccccc3Cl)nn2C1c1ccccn1 (stereo not given)	.	0%	.	.	1%
O=C(O)c1ccc(N/N=C/c2c(F)cccc2Cl)cc1	?	0.3µM*	1.3µM*	0.29µM*	.
